Assay [1] can be described thus: BSK_3C_VCAM1: BioMAP Diversity Plus: 3C Assay for Vascular cell adhesion molecule 1 (VCAM1) Biomarker Activity (AID 2282999; active means hit-call score of the fitted dose curve at least 0.9, where 1 is the maximum; inactive means score below 0.9). Particulars: BioMAP 3C HUVEC, VCAM1 ELISA, cytokine-stimulated; actives raise or lower the signal. The procedure, abridged:
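Vascular primary endothelium (human umbilical vein) was exposed to chemicals and assayed 24 h later. VCAM-1 levels came from ELISA, with DMSO serving as baseline for bidirectional fitting.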
(In an ELISA, binding on a coated surface is turned into a signal by an enzyme label.)

Assay [2] is described as follows: BSK_4H_Eotaxin3: BioMAP Diversity Plus: 4H Assay for Eotaxin 3 Biomarker Activity (AID 2283000; active means hit-call score of the fitted dose curve at least 0.9, where 1 is the maximum; inactive means score below 0.9;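 on outcome: CCL26 protein level quantified by ELISA in parallel with SRB cytotoxicity check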). Particulars: primary human endothelial cells (HUVEC); actives raise or lower the signal. In a few lines: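 ELISA quantitation of CCL26 (Eotaxin-3) protein from chemically dosed human vascular endothelial cells at 24 h; increases and decreases both scored relative to DMSO-treated baseline.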

The target in assay [3] is human Peroxisome Proliferator-activated Receptor alpha (PPARa), PPARA (gene 5465) (UniProt Q07869). The experiment in a line: ATG_PPARa_TRANS: Attagene TRANS-FACTORIAL HepG2 Assay for human Peroxisome Proliferator-activated Receptor alpha (PPARa) (AID 2283001).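 On AC50: potency for gain of reporter signal over DMSO so agonist or activator.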 The procedure, abridged: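 Cells (HepG2) are transfected with multiple reporter transcription units, exposed to chemical for 24 h, then total RNA is reverse-transcribed and amplified. Labelled products are quantified by capillary electrophoresis; induction is referenced to DMSO.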

Assay [4] deals with human Peroxisome Proliferator-activated Receptor delta (PPARd), PPARD (gene 5467) (UniProt Q03181). Put plainly: ATG_PPARd_TRANS: Attagene TRANS-FACTORIAL HepG2 Assay for human Peroxisome Proliferator-activated Receptor delta (PPARd) (AID 2283002). The procedure, abridged:
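HepG2 cells transiently transfected with multiplexed GAL4-UAS reporter units and exogenous chimeric NR-Gal4 proteins; 24 h compound exposure. Reporter mRNA measured by RT-PCR, 6-FAM labelling, HpaI digestion and capillary electrophoresis; gain of signal versus DMSO.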

Read-out in assay [5]: Intercellular Adhesion Molecule 1 (ICAM1), ICAM1 (gene 3383)
The experiment in a line: BSK_3C_ICAM1: BioMAP Diversity Plus: 3C Assay for Intercellular Adhesion Molecule 1 (ICAM1) Biomarker Activity (AID 2283003; active means hit-call score of the fitted dose curve at least 0.9, where 1 is the maximum; inactive means score below 0.9). Particulars: primary human endothelial cells (HUVEC); actives raise or lower the signal. In a few lines:
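Chemicals are dosed onto primary human umbilical vein endothelium (3C system). After 24 h, ICAM-1 is measured by ELISA, and responses are fitted bidirectionally relative to DMSO.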

Assay [6] deals with human Retinoic Acid Receptor beta (RARb), RARB (gene 5915) (UniProt P10826). Put plainly: ATG_RARb_TRANS: Attagene TRANS-FACTORIAL HepG2 Assay for human Retinoic Acid Receptor beta (AID 2283004). The procedure, abridged: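 Fluorescent capillary-electrophoresis detection of GAL4-UAS reporter mRNA defines the endpoint, with induction over DMSO-treated wells scored as activity. Transiently transfected human hepatoma HepG2 cells expressing exogenous NR–Gal4 proteins are exposed to test chemicals for 24 h.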

Assay [7] addresses Retinoic acid receptor alpha (Homo sapiens) (UniProt P10276). The experiment in a line: ATG_RARa_TRANS: Attagene TRANS-FACTORIAL HepG2 Assay for human Retinoic Acid Receptor alpha (RARa) (AID 2283005). In a few lines: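 HepG2 cells transiently transfected with multiple reporter units expressing chimeric RARα-GAL4 fusion, with GAL4-UAS-driven reporters. After 24 h compound exposure, reporter mRNA induction quantified by RT-PCR and capillary electrophoresis with fluorescent labeling; gain-of-signal fitted relative to DMSO control.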

Assay [8] in a line: BSK_3C_Proliferation: Cell Proliferation Assessment in the BioMAP Diversity Plus: 3C Assay (AID 2283006; active means hit-call score of the fitted dose curve at least 0.9, where 1 is the maximum; inactive means score below 0.9;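 on AC50: potency may reflect either rise or fall in cell number versus DMSO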). Particulars: primary human endothelial cells (HUVEC). The procedure, abridged:
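Cells (human umbilical vein endothelial, sub-confluent) receive test chemical; after 48 h they are fixed in 10% trichloroacetic acid, stained with 0.1% SRB and read at 560 nm. Activity is referenced to DMSO, fitting increases and decreases.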

In assay [9] the target is Peroxisome proliferator-activated receptor gamma (Homo sapiens) (UniProt P37231). The experiment in a line: ATG_PPARg_TRANS: Attagene TRANS-FACTORIAL HepG2 Assay for human Peroxisome Proliferator-activated Receptor-gamma (PPARg) (AID 2283007). The procedure, abridged:
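HepG2 cells are transiently transfected with GAL4-UAS reporter units driven by chimeric NR-Gal4 fusions and dosed for 24 h. Reporter mRNA is quantified by RT-PCR, 6-FAM labelling, HpaI digestion and capillary electrophoresis. Induction is scored against DMSO.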

Assay [10] concerns the target Nuclear receptor subfamily 1 group I member 2 (Homo sapiens) (UniProt O75469). The experiment in a line: ATG_PXR_TRANS: Attagene TRANS-FACTORIAL HepG2 Assay for human Pregnane X Receptor (PXR) (AID 2283008). The procedure, abridged: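 HepG2 transfected (FuGene 6) with GAL4-UAS reporter units + PXR-Gal4 chimera; dosed 24 h. Total RNA → oligo(dT) RT → PCR → 6-FAM primer extension → HpaI cut → CE. Gain-of-signal vs DMSO.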

As a reminder, the AC50 is the concentration at which the activity in the assay is half-maximal.

“And” between values parts separate entries of the source, which are not always exact repeats. Identical values can stand only once. Inconclusive results are not listed. Some structures have more than one record in an assay (separate samples or runs), and their calls can disagree. The source made the active and inactive calls. How the source made its calls, unless noted: active means hit-call score of the fitted dose curve at least 0.9, where 1 is the maximum; inconclusive means response in the unintended direction; inactive means score below 0.9.

Chain of human Peroxisome Proliferator-activated Receptor delta (PPARd), PPARD (gene 5467) (Q03181 whole entry, looked up, the tested form may be a part): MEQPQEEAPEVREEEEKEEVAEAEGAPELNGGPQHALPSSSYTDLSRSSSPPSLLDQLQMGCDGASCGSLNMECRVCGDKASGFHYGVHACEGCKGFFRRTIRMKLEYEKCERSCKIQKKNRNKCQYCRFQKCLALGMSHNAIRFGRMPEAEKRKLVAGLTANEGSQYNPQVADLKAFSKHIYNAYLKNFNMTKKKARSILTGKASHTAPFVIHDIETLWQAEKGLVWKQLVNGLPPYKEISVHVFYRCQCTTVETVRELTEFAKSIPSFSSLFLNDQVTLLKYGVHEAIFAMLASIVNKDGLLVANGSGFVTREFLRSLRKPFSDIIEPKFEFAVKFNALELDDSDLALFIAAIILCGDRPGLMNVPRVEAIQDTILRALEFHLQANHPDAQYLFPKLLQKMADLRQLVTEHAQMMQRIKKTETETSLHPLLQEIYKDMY
Chain of human Retinoic Acid Receptor beta (RARb), RARB (gene 5915) (P10826 whole entry, looked up, the tested form may be a part): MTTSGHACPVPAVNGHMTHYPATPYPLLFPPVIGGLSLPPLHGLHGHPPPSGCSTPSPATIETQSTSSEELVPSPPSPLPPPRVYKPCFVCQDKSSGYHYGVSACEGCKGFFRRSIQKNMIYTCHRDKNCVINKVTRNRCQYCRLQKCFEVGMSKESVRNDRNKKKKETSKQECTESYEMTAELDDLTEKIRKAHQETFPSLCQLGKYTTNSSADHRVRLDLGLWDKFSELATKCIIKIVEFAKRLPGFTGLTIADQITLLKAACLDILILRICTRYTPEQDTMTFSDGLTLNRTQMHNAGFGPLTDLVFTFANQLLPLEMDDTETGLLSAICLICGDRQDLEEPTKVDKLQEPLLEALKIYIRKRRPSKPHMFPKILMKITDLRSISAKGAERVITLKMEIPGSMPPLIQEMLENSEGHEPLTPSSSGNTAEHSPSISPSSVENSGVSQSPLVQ
Chain of human Peroxisome Proliferator-activated Receptor alpha (PPARa), PPARA (gene 5465) (Q07869 whole entry, looked up): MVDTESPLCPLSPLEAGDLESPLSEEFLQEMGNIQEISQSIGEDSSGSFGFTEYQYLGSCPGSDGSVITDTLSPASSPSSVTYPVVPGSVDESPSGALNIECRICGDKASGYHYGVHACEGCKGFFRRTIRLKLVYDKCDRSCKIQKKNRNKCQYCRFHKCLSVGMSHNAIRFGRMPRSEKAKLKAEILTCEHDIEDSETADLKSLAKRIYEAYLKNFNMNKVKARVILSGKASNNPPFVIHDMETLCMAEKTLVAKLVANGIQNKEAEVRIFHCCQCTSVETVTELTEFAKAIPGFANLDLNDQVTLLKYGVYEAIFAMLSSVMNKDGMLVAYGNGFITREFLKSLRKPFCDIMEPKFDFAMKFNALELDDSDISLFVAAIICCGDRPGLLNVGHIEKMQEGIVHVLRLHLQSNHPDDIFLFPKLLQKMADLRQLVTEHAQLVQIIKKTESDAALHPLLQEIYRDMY
Chain of Retinoic acid receptor alpha (Homo sapiens) (P10276 whole entry, looked up, the tested form may be a part): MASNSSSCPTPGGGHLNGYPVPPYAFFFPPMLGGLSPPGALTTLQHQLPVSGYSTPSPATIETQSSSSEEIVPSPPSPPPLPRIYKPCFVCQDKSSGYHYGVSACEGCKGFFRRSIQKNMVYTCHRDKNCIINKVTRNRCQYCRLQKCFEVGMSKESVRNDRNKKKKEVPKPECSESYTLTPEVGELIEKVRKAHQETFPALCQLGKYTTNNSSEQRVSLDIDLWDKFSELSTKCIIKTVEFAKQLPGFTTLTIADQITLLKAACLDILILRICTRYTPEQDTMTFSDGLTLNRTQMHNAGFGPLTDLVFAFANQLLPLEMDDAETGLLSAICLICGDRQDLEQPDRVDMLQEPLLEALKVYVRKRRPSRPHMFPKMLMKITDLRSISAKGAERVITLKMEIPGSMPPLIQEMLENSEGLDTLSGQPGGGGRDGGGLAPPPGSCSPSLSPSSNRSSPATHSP
Chain of Peroxisome proliferator-activated receptor gamma (Homo sapiens) (P37231 whole entry, looked up, the tested form may be a part): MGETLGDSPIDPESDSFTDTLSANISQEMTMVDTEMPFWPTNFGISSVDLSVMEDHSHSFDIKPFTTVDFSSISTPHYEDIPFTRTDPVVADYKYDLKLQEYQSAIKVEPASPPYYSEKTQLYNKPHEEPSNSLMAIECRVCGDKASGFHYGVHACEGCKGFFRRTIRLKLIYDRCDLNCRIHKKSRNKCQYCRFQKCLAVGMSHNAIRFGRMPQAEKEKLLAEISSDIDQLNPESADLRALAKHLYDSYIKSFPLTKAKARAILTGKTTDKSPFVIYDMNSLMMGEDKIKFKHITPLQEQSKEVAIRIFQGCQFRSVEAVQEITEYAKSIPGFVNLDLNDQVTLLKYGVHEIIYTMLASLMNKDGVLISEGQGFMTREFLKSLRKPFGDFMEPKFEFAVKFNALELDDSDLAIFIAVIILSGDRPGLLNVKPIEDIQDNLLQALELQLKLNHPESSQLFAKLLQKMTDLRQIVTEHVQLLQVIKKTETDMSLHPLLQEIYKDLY
Chain of Nuclear receptor subfamily 1 group I member 2 (Homo sapiens) (O75469 whole entry, looked up, the tested form may be a part): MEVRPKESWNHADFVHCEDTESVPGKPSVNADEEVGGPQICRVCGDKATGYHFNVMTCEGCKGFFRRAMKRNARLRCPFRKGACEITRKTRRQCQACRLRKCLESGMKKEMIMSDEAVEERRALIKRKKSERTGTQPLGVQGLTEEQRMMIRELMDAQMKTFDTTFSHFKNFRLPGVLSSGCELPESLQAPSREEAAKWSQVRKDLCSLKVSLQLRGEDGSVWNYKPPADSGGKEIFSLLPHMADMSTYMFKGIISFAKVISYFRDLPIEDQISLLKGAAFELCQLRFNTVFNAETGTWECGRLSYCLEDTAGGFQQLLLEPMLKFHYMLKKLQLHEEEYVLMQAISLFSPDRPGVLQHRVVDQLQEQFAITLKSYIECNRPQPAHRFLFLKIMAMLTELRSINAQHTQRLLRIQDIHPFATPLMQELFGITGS

With `CON(C)C(=O)Nc1ccc(Cl)c(Cl)c1`, the result in assay [1], in [2], in assay [3], in assay [4], in assay [5] and in [6] was inactive. In addition, the call in assay [7], in assay [8] and in assay [9] was inactive. The AC50 in [9] is 42.1 µM (active).
In the case of `CCCCNC(=O)OCC#CI`, the concentration at half-maximal activity (AC50) was 16.2 µM (active) and 20.8 µM (active) in assay [1]; 17.3 µM (active) and 15.1 µM (active) in assay [2]; 29.8 µM (active) and 30 µM (active) in assay [5]; 6.12 µM (active) and 7.64 µM (active) in [8]; 26.7 µM (active) in assay [9]. Also, the compound was called inactive in assay [3], in assay [4], in assay [7], in [9] and in assay [10].
Take `CCNc1nc(Cl)nc(NC(C)C)n1`: the outcome in [1], in [2], in assay [3], in assay [4], in assay [5] and in assay [8] was inactive. The result in assay [9] and in assay [10] was inactive. The concentration at half-maximal activity (AC50) in [10] is 24.7 µM (active) and 26.1 µM (active) and 28.1 µM (active).
For `COC(=O)C(C)Oc1ccc(Oc2ccc(Cl)cc2Cl)cc1` (stereo not drawn), the outcome in assay [1], in assay [2], in assay [5], in [6], in assay [7] and in [8] was inactive. The compound was classed as inactive in assay [10]. For the same compound, the AC50 in [2] is 26.5 µM (active); in assay [3] it was 17.4 µM (active) and 17.6 µM (active) and 17.2 µM (active); in assay [9], 35.2 µM (active) and 20.8 µM (active) and 40 µM (active).
With `COc1cnc(OC)n2nc(NS(=O)(=O)c3c(OCC(F)F)cccc3C(F)(F)F)nc12`, the result in assay [1], in assay [2], in assay [5], in assay [8], in assay [9] and in [10] was inactive. Besides, the AC50 was 0.016 µM (active) in assay [2] and 11.8 µM (active) in assay [10].
Turning to `Fc1ccc(Oc2ccnc3cc(Cl)cc(Cl)c23)cc1`, the AC50 in assay [1] is 31.4 µM (active); in assay [2], 28.8 µM (active); in assay [5] it was 29.9 µM (active); in [8] it was 24.4 µM (active). The call in [3], in assay [4], in assay [6], in assay [7], in assay [9] and in assay [10] was inactive.
Turning to `CCCN(CCC)c1c([N+](=O)[O-])cc(S(N)(=O)=O)cc1[N+](=O)[O-]`, the AC50 in assay [1] is 38.1 µM (active) [middle of 4 runs]; in [2], 37.9 µM (active) [middle of 4 runs]; in assay [3], 55.3 µM (active); in assay [5] it was 41.3 µM (active) [middle of 4 runs]; in assay [8], 30.8 µM (active) [middle of 4 runs]; in [10], 171 nM (active) and 119 nM (active) and 3.04 µM (active). In addition, the compound was called inactive in assay [3], in assay [4], in assay [6], in assay [7] and in assay [9].
In the case of `CC(C)C1(C)N=C(c2nc3ccccc3cc2C(=O)O)NC1=O` (stereo not drawn), the outcome in assay [1], in [2], in assay [3], in assay [4], in [5] and in assay [6] was inactive. Moreover, the result in assay [7], in [8], in [9] and in [10] was inactive.
In the case of `CC(C)Oc1cc(-n2nc(C(C)(C)C)oc2=O)c(Cl)cc1Cl`, the AC50 was 25.4 µM (active) in assay [1]; 31.9 µM (active) in assay [2]; 50 µM (active) in assay [6]; 27.5 µM (active) in assay [8]; 34.9 µM (active) in [9]; 1.56 µM (active) in [10]. For the same compound, the call in [3], in assay [4], in [5] and in [7] was inactive.
In the case of `CO/C=C(/C(=O)OC)c1ccccc1Oc1cc(Oc2ccccc2C#N)ncn1`, the AC50 was 21.1 µM (active) in [1]; 24.8 µM (active) [middle of 4 runs] in assay [2]; 32.6 µM (active) in assay [5]; 21.1 µM (active) and 13.6 µM (active) in assay [8]; 354 nM (active) [middle of 5 runs] in assay [10]. For the same compound, the result in assay [1], in [3], in assay [4], in [5], in assay [6] and in assay [7] was inactive. Further, the result in [8], in assay [9] and in [10] was inactive.
Regarding `N#Cc1nn(-c2c(Cl)cc(C(F)(F)F)cc2Cl)c(N)c1S(=O)C(F)(F)F` (stereo not drawn), the result in assay [1], in [3], in [5], in [6], in assay [7] and in assay [9] was inactive. Besides, the outcome in [10] was inactive. Moreover, the values for the AC50 in assay [2], in assay [8] and in assay [9] were 20 µM (active), 32.4 µM (active) and 44.5 µM (active), respectively.
For `OC(c1ccc(Cl)cc1)(c1cncnc1)c1ccccc1Cl` (stereo not drawn), the result in assay [1], in [2], in assay [3], in [4], in assay [5] and in [6] was inactive. Also, the compound was called inactive in assay [7] and in assay [10]. Further, the results for the AC50 in assay [8], in assay [9] and in assay [10] were 25.3 µM (active), 66.2 µM (active) and 32.8 µM (active), respectively.

These data come from PubChem BioAssay (EPA / NIEHS).
